Assay results as given in PubChem BioAssay (NCATS).
Results filed as inconclusive are left out. Calls of active or inactive are those of the source. Calls come from the whole dose curve; as a rule, active = well fitted curve in the direction sought with a large enough effect; inconclusive = small, poorly fitted or top-dose-only effect, or another doubt; inactive = no such curve, though single readings can be large; an effect the other way counts as inactive or inconclusive.

Assays:
[1] = Quantitative High-Throughput drug screen in 47 multiple myeloma cell lines against the NCATS MIPE library collection: Delta47_JCRB cell viability assay (AID 1918925; note: nearly all actives have a fitted effect of over 45% in size)
Summary of the method: (§1)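 We plated 500 myeloma cells per well, pinned in MIPE 4.0 compounds, and incubated for 48 hours at 37C. ATP was then quantified with CellTiter-Glo, with DMSO and media-only wells defining 100% and 0%.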

[2] = Quantitative High-Throughput drug screen in 47 multiple myeloma cell lines against the NCATS MIPE library collection: EJM_DSMZ cell viability assay (AID 1918926; note: nearly all actives have a fitted effect of over 30% in size)
Summary of the method: as §1

[3] = Quantitative High-Throughput drug screen in 47 multiple myeloma cell lines against the NCATS MIPE library collection: AMO1_DSMZ cell viability assay (AID 1918927; note: nearly all actives have a fitted effect of over 30% in size)
Summary of the method: as §1

[4] = Quantitative High-Throughput drug screen in 47 multiple myeloma cell lines against the NCATS MIPE library collection: ARP1_JJKsccF8 cell viability assay (AID 1918928; note: nearly all actives have a fitted effect of over 40% in size)
Summary of the method: (§2)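 Cell viability inhibition in this qHTS is measured via ATP content (CellTiter-Glo) after 48 h drug exposure at 37 °C. Wells hold 500 cells; DMSO-treated wells define 100% and medium-only wells 0%.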

[5] = Quantitative High-Throughput drug screen in 47 multiple myeloma cell lines against the NCATS MIPE library collection: ARD_JJKsccE7 cell viability assay (AID 1918929)
Summary of the method: as §1

[6] = Quantitative High-Throughput drug screen in 47 multiple myeloma cell lines against the NCATS MIPE library collection: Karpas620_DSMZ cell viability assay (AID 1918959); note: nearly all actives have a fitted effect of over 30% in size
Summary of the method: (§3)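 qHTS of the MIPE 4.0 collection: 500 myeloma cells/well, 48 h drug exposure at 37C in 5% CO2, then CellTiter-Glo for 5 min at room temperature before luminescence reading.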

[7] = Quantitative High-Throughput drug screen in 47 multiple myeloma cell lines against the NCATS MIPE library collection: KMM1_JCRB cell viability assay (AID 1918960); note: nearly all actives have a fitted effect of over 30% in size
Summary of the method: as §2

[8] = Quantitative High-Throughput drug screen in 47 multiple myeloma cell lines against the NCATS MIPE library collection: Karpas417_ECACC cell viability assay (AID 1918961); conditions: Karpas417 myeloma viability, CellTiter-Glo ATP luminescence, 48 h; viability (% of DMSO): at 45.8 µM (top of the series)
Summary of the method: (§4)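 Luminescent ATP measurement with CellTiter-Glo gives viability, scaled between DMSO-only wells (100%) and media-only wells (0%). Cells, 500 per well, faced library compounds for 48 hours at 37C.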

[9] = Quantitative High-Throughput drug screen in 47 multiple myeloma cell lines against the NCATS MIPE library collection: KHM11_PLB cell viability assay (AID 1918962); note: nearly all actives have a fitted effect of over 35% in size
Summary of the method: as §3

[10] = Quantitative High-Throughput drug screen in 47 multiple myeloma cell lines against the NCATS MIPE library collection: JIM3_ECACC cell viability assay (AID 1918963; note: nearly all actives have a fitted effect of over 35% in size)
Summary of the method: as §3

[11] = Quantitative High-Throughput drug screen in 47 multiple myeloma cell lines against the NCATS MIPE library collection: JIM1_ECACC cell viability assay (AID 1918964)
Summary of the method: as §1

[12] = Quantitative High-Throughput drug screen in 47 multiple myeloma cell lines against the NCATS MIPE library collection: INA6_PLB cell viability assay (AID 1918965; note: nearly all actives have a fitted effect of over 55% in size)
Summary of the method: as §4

[13] = Quantitative High-Throughput drug screen in 47 multiple myeloma cell lines against the NCATS MIPE library collection: JJN3_DSMZ cell viability assay (AID 1918966; note: nearly all actives have a fitted effect of over 50% in size)
Summary of the method: as §1

[14] = Quantitative High-Throughput drug screen in 47 multiple myeloma cell lines against the NCATS MIPE library collection: H1112_PLB cell viability assay (AID 1918967; note: nearly all actives have a fitted effect of over 30% in size)
Summary of the method: as §1

[15] = Quantitative High-Throughput drug screen in 47 multiple myeloma cell lines against the NCATS MIPE library collection: Karpas25_ECACC cell viability assay (AID 1918968; note: nearly all actives have a fitted effect of over 35% in size)
Summary of the method: as §1

[16] = Quantitative High-Throughput drug screen in 47 multiple myeloma cell lines against the NCATS MIPE library collection: KMS12BM_JCRB cell viability assay (AID 1918971); note: nearly all actives have a fitted effect of over 35% in size
Summary of the method: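 Steps: seed 500 cells per well; pin-transfer MIPE 4.0 library; incubate 48 h at 37C, 5% CO2, humidified; add CellTiter-Glo, 5 min room temperature; read luminescence.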

[17] = Quantitative High-Throughput drug screen in 47 multiple myeloma cell lines against the NCATS MIPE library collection: KMS12PE_JCRB cell viability assay (AID 1918972); note: nearly all actives have a fitted effect of over 30% in size
Summary of the method: as §4

[18] = Quantitative High-Throughput drug screen in 47 multiple myeloma cell lines against the NCATS MIPE library collection: KMS20_JCRB cell viability assay (AID 1918973); note: nearly all actives have a fitted effect of over 45% in size
Summary of the method: as §1

[19] = Quantitative High-Throughput drug screen in 47 multiple myeloma cell lines against the NCATS MIPE library collection: KMS27_JCRB cell viability assay (AID 1918970); note: nearly all actives have a fitted effect of over 30% in size
Summary of the method: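 Viability inhibition screen, 48 h compound exposure, luminescent ATP read-out.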

[20] = Quantitative High-Throughput drug screen in 47 multiple myeloma cell lines against the NCATS MIPE library collection: KMS21BM_JCRB cell viability assay (AID 1918974); conditions: ATP luminescence, 48 h; viability: at 45.8 µM (top of the series) unless noted
Summary of the method: as §1

Measured: Potency
Potency is the fitted concentration of half-maximal effect.

Cn1c2ccccc2c2c3c(c4c5ccccc5n(CCC#N)c4c21)CNC3=O
active: [1] 1480 nM | [2] 2960 nM | [3] 935 nM | [4] 7430 nM | [5] 2350 nM | [6] 2350 nM | [7] 935 nM | [8] 148 nM | [9] 833 nM | [10] 6620 nM | [11] 526 nM | [12] 83.3 nM | [13] 3320 nM | [14] 2090 nM | [15] 1870 nM | [16] 16600 nM | [17] 2350 nM | [18] 1480 nM

CN(C)Cc1c(C(=O)NCCOc2ccc(C(=O)NO)cc2)oc2ccccc12
active: [1] 1050 nM | [2] 1870 nM | [3] 526 nM | [4] 526 nM | [5] 590 nM | [6] 743 nM | [7] 469 nM | [8] 372 nM | [9] 1870 nM | [10] 2960 nM | [11] 418 nM | [12] 187 nM | [13] 833 nM | [14] 1870 nM | [15] 662 nM | [19] 264 nM | [16] 469 nM | [17] 418 nM | [18] 372 nM | [20] 46.9 nM

CC(C)c1cnn2c(NCc3ccccc3)cc(N[C@@H](CO)[C@H](O)CO)nc12
active: [1] 166 nM | [2] 235 nM | [3] 118 nM | [4] 264 nM | [5] 148 nM | [6] 296 nM | [7] 166 nM | [8] 83.3 nM | [10] 235 nM | [11] 132 nM | [13] 132 nM | [14] 296 nM | [15] 235 nM | [19] 209 nM | [16] 332 nM | [17] 372 nM | [18] 235 nM

CN1CCN(c2ccc3nc(-c4c(N)c5c(F)cccc5[nH]c4=O)[nH]c3c2)CC1
active: [1] 2350 nM | [2] 18700 nM | [3] 11800 nM | [4] 20900 nM | [5] 14800 nM | [6] 8330 nM | [7] 16600 nM | [8] 8330 nM | [9] 2090 nM | [10] 13200 nM | [13] 20900 nM | [14] 7430 nM | [15] 2640 nM | [19] 7430 nM | [16] 16600 nM | [17] 5900 nM | [18] 1320 nM | [20] 4690 nM

CNC(=O)c1cc(Oc2ccc(NC(=O)Nc3cc(C(C)(C)C)nn3-c3ccc4ncccc4c3)c(F)c2)ccn1
active: [1] 5900 nM | [2] 6620 nM | [3] 7430 nM | [4] 8330 nM | [5] 9350 nM | [6] 23500 nM | [7] 16600 nM | [8] 9350 nM | [10] 3320 nM | [11] 7430 nM | [12] 3320 nM | [13] 2960 nM | [14] 4180 nM | [15] 6620 nM | [19] 23500 nM | [16] 5900 nM | [17] 16600 nM | [18] 5900 nM | [20] 4180 nM

COCCOc1ccc2c(c1)ncn2-c1ccc2cccc(N3CCC(N)CC3)c2n1
active: [1] 4180 nM | [2] 5900 nM | [3] 2090 nM | [4] 418 nM | [5] 2960 nM | [6] 10500 nM | [7] 526 nM | [8] 590 nM | [9] 9350 nM | [10] 10500 nM | [11] 5900 nM | [12] 46.9 nM | [13] 4180 nM | [14] 6620 nM | [15] 66.2 nM | [16] 9350 nM | [17] 37.2 nM | [18] 74.3 nM

COc1cccc2nc(-c3cccs3)nc(NN3C(=O)C=C(C)C3=O)c12
active: [1] 74.3 nM | [2] 296 nM | [3] 93.5 nM | [4] 41.8 nM | [5] 1660 nM | [6] 743 nM | [7] 118 nM | [8] 52.6 nM | [9] 52.6 nM | [10] 148 nM | [11] 105 nM | [13] 1180 nM | [14] 1180 nM | [16] 105 nM | [17] 118 nM | [18] 59 nM | [20] 235 nM

CC=C1NC(=O)[C@H]2CSSCCC=C[C@H](CC(=O)N[C@H](C(C)C)C(=O)N2)OC(=O)[C@H](C(C)C)NC1=O
active: [1] 16.6 nM | [2] 29.6 nM | [3] 14.8 nM | [4] 26.4 nM | [5] 11.8 nM | [6] 26.4 nM | [7] 7.4 nM | [9] 16.6 nM | [10] 46.9 nM | [11] 9.3 nM | [13] 41.8 nM | [14] 37.2 nM | [19] 1 nM | [16] 10.5 nM | [18] 20.9 nM
